Pf Dd2 inh: qHTS Primary assay for Inhibitors of Plasmodium falciparum Dd2 growth in vitro; P. falciparum Dd2 growth, SYBR Green, 72 h; Potency, µM (doses to about 28.9 µM), for the others: top-dose activity, negative = inhibition, actives largely listed as inhibitors; 4.3% of 120,000 active; AID 1347417, 2020; active = well fitted inhibition curve with a large enough effect;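 note: plate controls were DMSO vehicle for no effect and reference drug for full effect; nearly all actives have a fitted effect of over 65% in size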
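Infected erythrocytes (Dd2, 0.3% parasitemia, 2.5% hematocrit final) are added to compound in RPMI-1640/Albumax II medium, grown 72 h at 37C in low oxygen, then lysed with saponin/Triton-X containing SYBR Green and read by fluorescence.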
Active calls of the source: *; i = inactive; ! = not active in a repeat; [ ] = dose if it differs, or a comment. This is one part of a sample in which hits are shown more often than they occur. Potency is the fitted concentration of half-maximal effect.

SMILES	Pf Dd2 inh
O=C(c1cc2c(s1)CCCC2)N1CCc2c(nc3cc(-c4ccccc4)[nH]n3c2=O)C1	13%
CCc1cnc2c(c1SCC(=O)Nc1cc(Cl)ccc1OC)c(=O)n(C)c(=O)n2C	-5%
Cc1cc(C)c(NC(=O)CSc2nncn3c2cc2oc(C)cc23)c(C)c1	221%[5.79 µM]
Cc1ccc(S(=O)(=O)N2CCN(C3CCN(CCC(C)C)C3=O)CC2)cc1Cl (configuration not stated)	4µM*
N#CCn1nc2n(c1=O)CCN(C(=O)Cc1c(F)cccc1Cl)CC2	i
Cc1ccc(NC(=O)c2c(C)oc3ccc(O)c(CN4CCCCCC4)c23)cc1	0.63µM*
COc1cccc(-c2[nH]cnc2-c2ccccc2)c1OCCCn1ccnc1	3.2µM*
c1cnc(-c2nc(CNc3ncncn3)cs2)cn1	3%
COc1cccc(N2CCN(C(=O)C3CCCN(Cc4cccnc4)CCC(=O)NCC3)CC2)c1 (configuration not stated)	4µM*
CCC(=O)N1CCN(C2CCN(CCc3ccccc3)C2=O)CC1 (configuration not stated)	i
Cc1cn2nnc(C(=O)NCc3ccc4c(c3)OCO4)c2c(=O)[nH]1	6.3µM*
Cc1ccc(C(=O)Nc2ccc3c(N4CCCCC4)ncnc3c2)cc1F	6.3µM*
Cc1cc(-n2c(C)nc3ccccc3c2=O)ccc1NC(=O)c1ccccc1[N+](=O)[O-]	-2%
Cc1ccc(CNC(=O)CCCCn2c(=O)c3ccccc3n(Cc3ccc(C)cc3)c2=O)cc1	i
Cc1cc(F)ccc1OC1CN([S+](=O)([O-])c2ccccc2)C1	i
O=C(Cn1cc(SCc2c(F)cccc2Cl)c2ccccc21)N1CCCCCC1	1%
COc1ccc(-c2nc(C3CC3)nc3c2CCN(Cc2ccsc2)CC3)cc1	10µM*
O=C(c1cn2c(n1)CN([S+](=O)([O-])c1cccc(C(F)(F)F)c1)CC2)N1CCOCC1	53%
CC(C)NC(=O)N(C1CC1)C1CCOC2(CCN(C(=O)NCc3ccccc3)CC2)C1 (configuration not stated)	9%
O=C(O)c1ccc(CN[C@@H]2CO[C@H](CNC(=O)c3ccncc3)[C@H]2O)cc1	-4%[44.1 µM]
CCNC(=O)[C@@H]1C[C@@H](O)CN1C1CCN(C(=O)c2cccc(OC)c2)CC1	-11%
Cc1ccc(NC(=O)Cn2ncc3c4ccccc4n(Cc4ccccc4)c3c2=O)cc1Cl	17%
CCc1c(CN2CCN(c3cccc(C)c3)C(C)C2)csc1C (configuration not stated)	0%
Cc1ccc2nc(-c3ccc(NC(=O)COc4ccccc4C(C)(C)C)cc3)sc2c1	9%
Cc1nnc(N2CCN(C(=O)NCCC(C)C)CC2)c2nn(-c3ccc(Cl)cc3)c(C)c12	1%
SMILES	Pf Dd2 inh
CN(C(=O)c1ccccn1)C1CCc2ccccc21 (configuration not stated)	-21%[44.1 µM]
CCOc1ccccc1CN1CCC2(CCN(C(=O)Cc3ccccn3)CC2)Oc2ccccc21	11µM*!
O=C(NCc1nnc2cc(-c3nc(C4CC4)no3)ccn12)C1CCC1	i
Cc1cc(Br)ccc1NC(=O)c1sc2ncn(Cc3ccccc3Cl)c(=O)c2c1C	11%
CCn1cc(S(=O)(=O)c2ccc(OC)cc2)c(=O)c2cc(F)c(N3CCCCCC3)cc21	-24%
COc1ccc(CCC(=O)NC2CCN(C(=O)N3CC4CC(C3)[C@H]3CCCC(=O)N3C4)CC2)cc1 (some centres not stated)	-14%
Cc1c(Cl)cccc1NC(=O)c1cnc2sc(N3CCCC3)nn2c1=O	36%
COc1ccc(OCCn2nnc3sc4c(c3c2=O)CCCC4)cc1	-4%
CC1=NS(=O)(=O)N(C)C=C1C(=O)OCc1nc(-c2cnccn2)no1	60%
CC(=O)Nc1nonc1-c1nnc(SCc2ccc(F)cc2Cl)n1C	14%
O=C(CSc1n[nH]c(-c2ccccc2)n1)N1CCN(c2ccc(F)cc2)CC1	5%
CC(C)(C)c1ccc(C(=O)N(Cc2ccc(F)cc2)Cc2ccco2)cc1	-14%
Cc1nn(-c2ccc(C(F)(F)F)cc2)c(C)c1[C@@H]1C=C[C@@H](NC(=O)C2CCCCC2)C1	i
CSc1ncc(C(=O)NCc2cccc(F)c2)c(-c2ccccc2)n1	49%
CN1CCN(c2nc3c(c(=O)[nH]2)CCN(Cc2cccnc2)CC3)CC1	38%[5.79 µM]
CCc1ccc(Nc2nc(-c3cc4cccc(OC)c4oc3=O)c(CC)s2)cc1	11µM*
COc1ccc(C(=O)N2CCC(n3cc(-c4nc(C(C)C)no4)nn3)CC2)cc1	i
CS(=O)(=O)N1CCCCCCn2c(nnc2-c2ccc(F)cc2)CC1	i
Cc1nnc(NC(=O)CSc2nccn2Cc2ccccc2)s1	23%
CC1=C[C@@H](CN(C)CCO)[C@H](C(C)C)C[C@H]1Cc1nnc(-c2ccc(N(C)C)cc2)o1	2.5µM*
CCCc1nc(C(=O)NC(c2ccc(OC)nc2)C2CC(O)C2)cs1 (configuration not stated)	-1%
Cc1ccc2[nH]c(=O)c(CCC(=O)NCC(C)C)cc2c1	-18%
CNC(=O)[C@@H]1CN(C(=O)c2c(F)cccc2F)C[C@H]1C1CCN(C)CC1	22%
Cc1ccc(-n2c(-c3ccco3)nc3c(cnn3-c3ccccc3C)c2=O)cc1	i
Cc1ccc(OCCSc2nc(-c3ccccc3C)nc3cc(=O)[nH]n23)cc1Cl	4%
SMILES	Pf Dd2 inh
Cc1ccc(-n2nc3c(N4CCC(C(=O)NC(C)C)CC4)nnc(C)c3c2C)cc1	55%[5.79 µM]
COc1ccc(-c2nc3ccccc3o2)cc1NC(=O)COc1cc(C)cc(C)c1	i
O=C1NC2(CCCN(C(=O)c3ccccc3F)C2)COc2ccccc21 (configuration not stated)	-22%
Cn1nc(C2CCCN2)c2c(C(=O)N3CCOCC3)cc(C3CC3)nc21 (configuration not stated)	0%
CCOc1cc(C2c3c(oc4ccccc4c3=O)C(=O)N2Cc2ccc(OC)cc2)ccc1O (configuration not stated)	-5%
COc1ccc(NC(=O)c2ccc3c(SCC(=O)O)c4c(nc3c2)CCC4)c(OC)c1	-13%
O=C(Nc1ccc2c(N3CCOCC3)ncnc2c1)c1cccc(Br)c1	0.89µM*
O=C(C1CCCC1)N1Cc2ccccc2CC2(CCN(CC3CCOCC3)C2)C1 (configuration not stated)	7.1µM*
CN(C)c1cccc(C(=O)NC2CCN(c3cc(-c4ccccc4)[nH]n3)CC2)c1	-8%
COC(=O)c1c(NC(=O)COc2c(C)ccc(C)c2C)sc2c1CCC(C)C2 (configuration not stated)	26%
COc1ccc(C2(C(=O)N3CCC(c4ncc(C)n4C(C)C)C3)CC2)cc1 (configuration not stated)	i
CCOC(=O)c1c(C)n(-c2ccccc2)c2ccc(OC(=O)c3c(F)cccc3F)cc12	-16%
CCCCNC(=O)c1cn(C)c2ccc(S(=O)(=O)N3CCCC3)cc2c1=O	-5%
O=C(c1cc(F)c(F)c(F)c1)N1CCC2(CCCNC2)C1 (configuration not stated)	3%
CC1=C[C@@H](CNS(C)(=O)=O)[C@H](C(C)C)C[C@H]1Cc1nnc(-c2cncn2C)o1	i
COCCN1C(=O)[C@H]2CN(Cc3ccc(OC)cc3)C[C@H]2C1=O	25%
COc1ccc(-c2ccc3ncc(Nc4cccnc4OC)n3n2)cn1	-1%[44.1 µM]
COc1cc(=O)n2c(c1C(=O)Nc1cc(F)ccc1F)CCCC2	i
CCOc1ccccc1CN1CCC2(CCN([S+](=O)([O-])c3cccc(C(F)(F)F)c3)CC2)Oc2ccccc21	8.9µM*
CC(=O)N1CCC(NC[C@H]2COCc3nc4ccc(C)cc4n32)CC1	7%[44.1 µM]

Screening results as filed in PubChem.
